{
  "source": "PubChem BioAssay (Tox21)",
  "note": "Inconclusive results are not listed. The source made the active and inactive calls. Calls come from the whole dose curve. % is set by controls: 0 for no effect and ±100 for the full control effect.",
  "data": [
    {"assay": "qHTS assay for small molecule disruptors of the mitochondrial membrane potential - cell viability (AID 720634);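 note: human HepG2 liver cancer cells; nearly all actives have a fitted effect of over 20% in size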", "settings": "HepG2 viability, ATP luminescence (CellTiter-Glo), 1 h; series mostly up to 83.2 µM; activity change, negative = cytotoxicity: at the top concentration", "from_the_text": "U.S. Tox21 Program National Center for Advancing Translational Sciences [NCATS] NIH Chemical Genomics Center [NCGC] U.S. Environmental Protection Agency [EPA] National Institutes of Environmental Health Sciences [NIEHS] National Toxicology Program [NTP] U.S. Food and Drug Administration [FDA] Tox21 Assay Overview: Mitochondrial membrane potential (MMP), one of the parameters for mitochondrial function, is generated by mitochondrial electron transport chain that creates an electrochemical gradient by a series of redox reactions. This gradient drives the synthesis of ATP, a crucial molecule for various cellular processes. Measuring MMP in living cells is commonly used to assess the effect of chemicals on mitochondrial function; decreases in MMP can be detected using lipophilic cationic fluorescent dyes. […] The dye accumulates in the mitochondria of healthy cells as aggregates, with red fluorescence. The mitochondrial potential decreases and the dye could not accumulate in the mitochondria and remains in the cytoplasm in monomers, with green fluorescence. In addition to the mitochondrial potential assay, these cells were also used to test the cytotoxicity by determining the cell viability in the culture based on the quantitation of ATP present. The cytotoxicity was measured in the same assay well of MMP assay.\nTox21 Assay Protocol Summary: 2,000 HepG2 cells in 5 uL/well were dispensed into black, clear-bottom 1536-well plates using a Multidrop Combi (Thermo Scientific) dispenser. The assay plates were incubated for an overnight at 37 C to allow cells to attach to the wells, followed by the transfer of 23 nL compound or DMSO vehicle by a pin tool (Kalypsys). The plates were incubated for 1 hr at 37 C and 5% CO2, followed by the addition of 5 uL of 2X m-MPI dye into each well using Flying Reagent Dispenser (Aurora Discovery) and then CellTiter-Glo reagent was added at 4 uL/well and incubated 30 min at room temperature. Then luminescence intensity was quantified on a ViewLux CCD-based plate reader.", "values": [
      {"smiles": "CC(C)(C)C(=O)CCc1ccc(Cl)cc1", "activity change, negative = cytotoxicity": "-3.35% (inactive)"},
      {"smiles": "CCCCNCC", "activity change, negative = cytotoxicity": "8.1% (inactive)"},
      {"smiles": "CCCC(C)C(O)CC", "note": "(stereo not given)", "activity change, negative = cytotoxicity": "7.38% (inactive)"},
      {"smiles": "CCN1CCN(C(=O)N[C@@H](C(=O)N[C@@H]2C(=O)N3[C@@H]2SC(C)(C)[C@H]3C(=O)O)c2ccccc2)C(=O)C1=O", "activity change, negative = cytotoxicity": "6.03% (inactive)"},
      {"smiles": "CC(=O)SC[C@@H](C)C(=O)N1CCC[C@H]1C(=O)N[C@@H](Cc1ccccc1)C(=O)O", "activity change, negative = cytotoxicity": "5.57% (inactive)"},
      {"smiles": "O=C[C@@H](O)[C@H](O)[C@H](O)CO", "activity change, negative = cytotoxicity": "11.7% (inactive)"},
      {"smiles": "CCNC(=O)C(C)OC(=O)Nc1ccccc1", "note": "(stereo not given)", "activity change, negative = cytotoxicity": "4.75% (inactive)"},
      {"smiles": "CNC(C)=O", "activity change, negative = cytotoxicity": "11.4% (inactive)"},
      {"smiles": "COCc1nnc(-c2ccc[n+]([O-])c2)n1-c1c(Cl)c(Cl)cc2[nH]c(=O)c(=O)[nH]c12", "activity change, negative = cytotoxicity": "2.35% (inactive)"},
      {"smiles": "CC(C)(O)CCCC1=CCC(C=O)CC1", "note": "(stereo not given)", "activity change, negative = cytotoxicity": "-4.46% [at 95.3 µM] (inactive)"},
      {"smiles": "CC(O)CCCCn1c(=O)c2c(ncn2C)n(C)c1=O", "note": "(stereo not given)", "activity change, negative = cytotoxicity": "3.71% (inactive)"},
      {"smiles": "C=C(C)C(=O)OCCOC1CC2CC1C1C=CCC21", "note": "(stereo not given)", "activity change, negative = cytotoxicity": "9.09% [at 95.3 µM] (inactive)"},
      {"smiles": "CC(C)(Sc1cc(C(C)(C)C)c(O)c(C(C)(C)C)c1)Sc1cc(C(C)(C)C)c(O)c(C(C)(C)C)c1", "activity change, negative = cytotoxicity": "-6.73% [at 39.1 µM] (inactive)"},
      {"smiles": "N=C(N)N", "activity change, negative = cytotoxicity": "-3.27% (inactive)"},
      {"smiles": "NC[C@H]1O[C@H](O[C@H]2[C@H](O)[C@@H](O[C@H]3O[C@H](CO)[C@@H](O)[C@H](N)[C@H]3O)[C@H](N)C[C@@H]2N)[C@H](N)[C@@H](O)[C@@H]1O", "outcome": "inactive"},
      {"smiles": "Cc1cc(C)c(C)c(C)c1", "activity change, negative = cytotoxicity": "12% (inactive)"},
      {"smiles": "CCCCS", "activity change, negative = cytotoxicity": "8.92% [at 95.3 µM] (inactive)"},
      {"smiles": "CCOc1ccccc1OCCN[C@H](C)Cc1ccc(OC)c(S(N)(=O)=O)c1", "activity change, negative = cytotoxicity": "0.966% (inactive)"},
      {"smiles": "CCc1ccc(CC)cc1", "activity change, negative = cytotoxicity": "13.2% [at 95.3 µM] (inactive)"},
      {"smiles": "Cc1ccc(O)c([N+](=O)[O-])c1", "activity change, negative = cytotoxicity": "5.13% [at 95.3 µM] (inactive)"},
      {"smiles": "CCOCCOCCOC(C)=O", "activity change, negative = cytotoxicity": "2.99% [at 95.3 µM] (inactive)"},
      {"smiles": "Cc1ccc(NC(N)=O)cc1", "activity change, negative = cytotoxicity": "7.4% [at 95.3 µM] (inactive)"},
      {"smiles": "C/C(=N\\O)c1ccc(OCC(=O)N2CCCCC2)cc1", "activity change, negative = cytotoxicity": "19.3% (inactive)"},
      {"smiles": "CC(C)(C)C(=O)CC(=O)C(C)(C)C", "activity change, negative = cytotoxicity": "2.24% [at 95.3 µM] (inactive)"},
      {"smiles": "CN(C)c1cc(NC(=O)CNC(C)(C)C)c(O)c2c1C[C@H]1C[C@H]3[C@H](N(C)C)C(=O)C(C(N)=O)=C(O)[C@@]3(O)C(=O)C1=C2O", "activity change, negative = cytotoxicity": "7.86% (inactive)"},
      {"smiles": "C=CC(=O)CC", "activity change, negative = cytotoxicity": "-4.34% [at 95.3 µM] (inactive)"},
      {"smiles": "CCCCCCCCS(=O)(=O)O", "activity change, negative = cytotoxicity": "11.8% [at 95.3 µM] (inactive)"},
      {"smiles": "CC(C)(C)OC=O", "activity change, negative = cytotoxicity": "6.35% [at 95.3 µM] (inactive)"},
      {"smiles": "O=C(O)CCC(=O)Nc1ccc(S(=O)(=O)Nc2nccs2)cc1", "activity change, negative = cytotoxicity": "4.19% [at 39.1 µM] (inactive)"},
      {"smiles": "COc1cc2nc(N3CCN(C(=O)C4CCCO4)CC3)nc(N)c2cc1OC", "note": "(stereo not given)", "activity change, negative = cytotoxicity": "1.67% (inactive)"},
      {"smiles": "CC[N+](C)(CC)CC", "activity change, negative = cytotoxicity": "7.95% (inactive)"},
      {"smiles": "CCCCC(CC)CCC(CC(C)C)OS(=O)(=O)O", "note": "(stereo not given)", "outcome": "inactive"},
      {"smiles": "CCN(CC)CC", "activity change, negative = cytotoxicity": "-1.17% [at 95.3 µM] (inactive)"},
      {"smiles": "Cc1ccc(N)nc1", "activity change, negative = cytotoxicity": "8.86% (inactive)"},
      {"smiles": "CCCC(=O)OC", "activity change, negative = cytotoxicity": "11.5% (inactive)"},
      {"smiles": "O=C(O)/C=C(\\CC(=O)O)C(=O)O", "activity change, negative = cytotoxicity": "4.1% (inactive)"},
      {"smiles": "Cc1ccc2cccnc2c1", "activity change, negative = cytotoxicity": "5.58% (inactive)"},
      {"smiles": "CCCCCCCCCCCCCCBr", "activity change, negative = cytotoxicity": "-0.953% [at 95.3 µM] (inactive)"},
      {"smiles": "O=C(O)COc1ccc2ccccc2c1", "activity change, negative = cytotoxicity": "12.8% (inactive)"},
      {"smiles": "CN1C(CCl)Nc2cc(Cl)c(S(N)(=O)=O)cc2S1(=O)=O", "note": "(stereo not given)", "activity change, negative = cytotoxicity": "-2.22% (inactive)"}
    ]}
  ]
}
